Measured values published in PubChem BioAssay.
For some of these results: Potency and affinity values are given separately. Calls of active or inactive are those of the source. Unless noted, the rule behind the calls is not given here.

Columns and labels:
[1] = antimalarial activity against Dd2 strain (AID 2302;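 active = growth inhibition above 50% at the single 2 µM test dose, taken to imply half-maximal potency below 2 µM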;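 note: 0% = DMSO untreated growth and 100% = chloroquine plus artemisinin killed control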); details: P. falciparum Dd2 in RBCs, LDH growth readout, 72 h; at 2 µM; hits give high values
[2] = HepG2 cytotoxicity, primary screen, cytotoxicity control for P. falciparum antimalarial project, cell-based, ATP luminescence (AID 2303;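 active = inhibition above 50%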;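 note: 0% = DMSO wells and 100% = digitonin-killed cells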); details: HepG2 viability, 24-48 h, at 10 µM, hits give high values
[3] = target: L-lactate dehydrogenase (Plasmodium falciparum (isolate CDC / Honduras)) (UniProt Q27743); experiment: PfLDH activity inhibition – cell lysate, 3D7 strain, counter-screen for P. falciparum growth inhibition project (AID 2304);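 note: 0% = vehicle and 100% = reference inhibitor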; details: P. falciparum 3D7 crude extract, LDH APAD/NBT absorbance; at 2 µM; hits give high values
[4] = inhibition of 3D7 malaria parasite growth – strain 3D7 (AID 2306);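 note: 0% = DMSO wells and 100% = chloroquine plus artemisinin control wells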; details: P. falciparum 3D7 erythrocytic growth, LDH absorbance, 72 h; at 2 µM; hits give high values
[5] = target: Calcium-dependent protein kinase 1 (Plasmodium falciparum (isolate 3D7)) (UniProt P62344); experiment: PfCDPK1 kinase inhibitors, biochemical, TCAMS library (AID 1159585; cut-off not given, nearly all actives have IC50 up to about 0.98 µM;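 note: inhibitors leave more ATP so luminescence rises with inhibition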); details: recombinant PfCDPK1, Kinase-Glo ATP depletion luminescence
[6] = target: Plasmodium falciparum protein kinase 6 (PK6, PF3D7_1337100) (UniProt Q8IDW1); experiment: PfPK6 kinase inhibitors, biochemical, TCAMS library (AID 1159586); details: recombinant PfPK6, Kinase-Glo ATP depletion luminescence
[7] = target: Protein kinase 7 (PK7), Plasmodium falciparum 3D7 (PF3D7_0213400) (UniProt Q7YTF7); experiment: inhibition of Plasmodium PK7 catalytic activity – biochemical, TCAMS antimalarial set, Kinase-Glo luminescence (AID 1159587); details: recombinant PfPK7, Kinase-Glo ATP depletion luminescence
[8] = target: Calcium-dependent protein kinase 4 (Plasmodium falciparum (isolate 3D7)) (UniProt Q8IBS5); experiment: PfCDPK4 kinase inhibitors, biochemical, TCAMS library (AID 1159588; cut-off not given, nearly all actives have IC50 up to about 0.91 µM); details: recombinant PfCDPK4, Kinase-Glo ATP depletion luminescence
Calcium-dependent protein kinase 4 (Plasmodium falciparum (isolate 3D7)), sequence (Q8IBS5 whole entry, looked up): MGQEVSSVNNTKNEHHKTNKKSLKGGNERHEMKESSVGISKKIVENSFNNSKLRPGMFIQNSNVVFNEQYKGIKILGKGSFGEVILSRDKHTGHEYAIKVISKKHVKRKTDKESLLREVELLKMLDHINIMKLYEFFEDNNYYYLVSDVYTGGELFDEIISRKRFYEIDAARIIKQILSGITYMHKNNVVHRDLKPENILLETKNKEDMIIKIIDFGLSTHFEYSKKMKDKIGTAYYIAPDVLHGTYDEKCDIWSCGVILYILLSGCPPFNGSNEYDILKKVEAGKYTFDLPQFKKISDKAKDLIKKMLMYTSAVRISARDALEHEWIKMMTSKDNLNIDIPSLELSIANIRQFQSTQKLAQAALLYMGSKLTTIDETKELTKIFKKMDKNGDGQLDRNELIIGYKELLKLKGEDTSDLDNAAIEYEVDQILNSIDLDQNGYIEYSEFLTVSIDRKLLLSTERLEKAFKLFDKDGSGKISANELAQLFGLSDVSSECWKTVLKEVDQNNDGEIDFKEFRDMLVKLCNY

Calcium-dependent protein kinase 1 (Plasmodium falciparum (isolate 3D7)), sequence (P62344 whole entry, looked up): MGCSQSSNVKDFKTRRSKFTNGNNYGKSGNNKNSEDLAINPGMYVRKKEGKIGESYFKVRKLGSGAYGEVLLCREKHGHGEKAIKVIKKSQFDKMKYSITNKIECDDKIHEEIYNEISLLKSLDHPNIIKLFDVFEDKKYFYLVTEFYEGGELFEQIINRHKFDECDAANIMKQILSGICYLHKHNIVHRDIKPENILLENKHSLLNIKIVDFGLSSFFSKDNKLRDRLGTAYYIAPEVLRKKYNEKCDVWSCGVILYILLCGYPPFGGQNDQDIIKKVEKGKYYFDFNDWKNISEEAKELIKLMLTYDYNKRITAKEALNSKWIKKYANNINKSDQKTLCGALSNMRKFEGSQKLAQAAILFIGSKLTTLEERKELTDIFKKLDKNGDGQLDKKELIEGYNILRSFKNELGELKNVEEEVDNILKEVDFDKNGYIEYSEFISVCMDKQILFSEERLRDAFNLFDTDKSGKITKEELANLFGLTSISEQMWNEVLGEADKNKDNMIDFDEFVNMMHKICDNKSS
Plasmodium falciparum protein kinase 6 (PK6, PF3D7_1337100), sequence (Q8IDW1 1-305): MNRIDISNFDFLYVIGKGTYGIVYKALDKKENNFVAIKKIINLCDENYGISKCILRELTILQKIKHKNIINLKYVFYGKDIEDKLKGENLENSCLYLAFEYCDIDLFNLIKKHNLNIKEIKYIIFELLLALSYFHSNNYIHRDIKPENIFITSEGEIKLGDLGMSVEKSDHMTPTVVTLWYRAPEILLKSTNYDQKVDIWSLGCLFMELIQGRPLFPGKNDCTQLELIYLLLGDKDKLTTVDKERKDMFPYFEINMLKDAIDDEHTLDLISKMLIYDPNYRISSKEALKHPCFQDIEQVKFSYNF
Protein kinase 7 (PK7), Plasmodium falciparum 3D7 (PF3D7_0213400), sequence (Q7YTF7 1-343): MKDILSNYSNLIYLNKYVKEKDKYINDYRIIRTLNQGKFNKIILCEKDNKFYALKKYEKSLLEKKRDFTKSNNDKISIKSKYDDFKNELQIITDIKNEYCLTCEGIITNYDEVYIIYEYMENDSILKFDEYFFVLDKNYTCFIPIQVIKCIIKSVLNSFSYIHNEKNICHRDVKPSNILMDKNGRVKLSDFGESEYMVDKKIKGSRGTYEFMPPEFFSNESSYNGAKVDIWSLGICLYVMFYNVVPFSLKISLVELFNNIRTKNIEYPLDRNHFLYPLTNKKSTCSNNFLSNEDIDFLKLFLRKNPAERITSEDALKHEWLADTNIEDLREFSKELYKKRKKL
L-lactate dehydrogenase (Plasmodium falciparum (isolate CDC / Honduras)), sequence (Q27743 whole entry, looked up): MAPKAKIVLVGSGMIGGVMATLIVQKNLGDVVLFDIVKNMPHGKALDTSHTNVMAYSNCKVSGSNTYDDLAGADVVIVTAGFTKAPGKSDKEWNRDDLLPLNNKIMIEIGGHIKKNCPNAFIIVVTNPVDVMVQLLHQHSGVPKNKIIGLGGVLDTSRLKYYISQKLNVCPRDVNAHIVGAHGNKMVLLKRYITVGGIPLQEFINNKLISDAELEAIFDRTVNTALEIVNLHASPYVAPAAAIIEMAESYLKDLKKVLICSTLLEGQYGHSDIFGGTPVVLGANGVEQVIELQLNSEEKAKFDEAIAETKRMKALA

CCOC(=O)c1c(-c2ccccc2)[nH]c2c(sc3ccccc32)c1=O
inactive: inhibition [2] 2% | inhibition [3] -5% | outcome [5] | outcome [6] | outcome [7] | outcome [8]
active: growth inhibition [1] 65% | growth inhibition [4] 97%

Cc1[nH]c(C)c(-c2ccc(-c3ccc(OC(F)(F)F)cc3)nc2)c(=O)c1Br
inactive: inhibition [2] 26% | inhibition [3] 3% | outcome [5] | outcome [6] | outcome [7] | outcome [8]
active: growth inhibition [1] 97% | growth inhibition [4] 97%

COc1cc(Nc2ncc3c(C)nc(-c4cc5ccccc5[nH]4)n3n2)cc(OC)c1OC
inactive: inhibition [2] 19% | inhibition [3] 7% | outcome [5] | outcome [6] | outcome [7] | outcome [8]
active: growth inhibition [1] 65% | growth inhibition [4] 91%

Cc1ccc(C(NC(=O)C2CCCCC2)c2ccc3cccnc3c2O)cc1 (stereo not drawn)
active: growth inhibition [1] 59% | inhibition [2] 69% | growth inhibition [4] 91%
inactive: inhibition [3] 2% | outcome [5] | outcome [6] | outcome [7] | outcome [8]

Cc1cc(Nc2cccc(C#N)c2)nc(Nc2ccccc2C)n1
active: growth inhibition [4] 95%
inactive: growth inhibition [1] 46% | inhibition [2] 10% | inhibition [3] 0% | outcome [5] | outcome [6] | outcome [7] | outcome [8]

Cc1cc(I)ccc1Nc1nc2nonc2nc1Nc1ccc(I)cc1C
active: growth inhibition [1] 96% | inhibition [2] 78% | growth inhibition [4] 100%
inactive: inhibition [3] -2% | outcome [5] | outcome [6] | outcome [7] | outcome [8]

CCCCCCN1CCC(CNCc2cccc(Cl)c2)CC1
active: growth inhibition [4] 85%
inactive: growth inhibition [1] 13% | inhibition [2] 8% | inhibition [3] 1% | outcome [5] | outcome [6] | outcome [7] | outcome [8]

Cc1cc(F)ccc1Nc1nc(N(C)c2ccccc2)c2cc(OCCN(C)C)ccc2n1
inactive: inhibition [2] 37% | inhibition [3] 3% | outcome [5] | outcome [6] | outcome [7] | outcome [8]
active: growth inhibition [1] 55% | growth inhibition [4] 94%

Cc1ccc(Sc2ccc(NC(=O)CN3CCN(C(=O)c4ccco4)CC3)cc2)cc1C
active: growth inhibition [1] 84% | growth inhibition [4] 92%
inactive: inhibition [2] 14% | inhibition [3] 1% | outcome [5] | outcome [6] | outcome [7] | outcome [8]

Cc1ccccc1C1CCN(C2CCC(NC(=O)/C=C/c3cc(F)ccc3F)CC2)CC1 (stereo not drawn)
active: growth inhibition [4] 85%
inactive: growth inhibition [1] 36% | inhibition [2] 47% | inhibition [3] -2% | outcome [5] | outcome [6] | outcome [7] | outcome [8]

CC(=O)Oc1ccc(C(=O)Oc2ccccc2C#CC#N)cc1OC(C)=O
active: growth inhibition [1] 61% | growth inhibition [4] 93%
inactive: inhibition [2] 23% | inhibition [3] -1% | outcome [5] | outcome [6] | outcome [7] | outcome [8]

COc1ccc(OC)c2c1CCN(C)C2Cc1cccc2ccccc12 (stereo not drawn)
inactive: inhibition [2] 13% | inhibition [3] 7% | outcome [5] | outcome [6] | outcome [7] | outcome [8]
active: growth inhibition [1] 79% | growth inhibition [4] 91%

O=C(/C=C/c1cccc(Cl)c1)Nc1ccc2nc(CN3CCCC3)ccc2c1
active: growth inhibition [4] 99%
inactive: growth inhibition [1] 42% | inhibition [2] 47% | inhibition [3] 4% | outcome [5] | outcome [6] | outcome [7] | outcome [8]

O=C(NC1CCN(c2ccnc3cc(Cl)ccc23)C1)c1ccccc1F (stereo not drawn)
active: growth inhibition [1] 71% | growth inhibition [4] 101%
inactive: inhibition [2] 8% | inhibition [3] 4% | outcome [5] | outcome [6] | outcome [7] | outcome [8]

CN(C)CCCNCc1ccc(-c2ccc(F)c(Cl)c2)o1
active: growth inhibition [1] 69% | growth inhibition [4] 93%
inactive: inhibition [2] 29% | inhibition [3] -7% | outcome [5] | outcome [6] | outcome [7] | outcome [8]

O=C(NCc1ccccc1)Nc1ccc(-c2ccc(-c3nc4ccc(C(F)(F)F)cc4[nH]3)cc2)cc1
active: growth inhibition [4] 99%
inactive: growth inhibition [1] 23% | inhibition [2] 40% | inhibition [3] 4% | outcome [5] | outcome [6] | outcome [7] | outcome [8]

COc1ccccc1Cc1c(C)nc2nc(N)nc(N)c2c1C
active: inhibition [2] 69% | growth inhibition [4] 96%
inactive: growth inhibition [1] 2% | inhibition [3] -3% | outcome [5] | outcome [6] | outcome [7] | outcome [8]

COc1cc(C)cc(CN2CCC(Cc3ccccc3)CC2)c1O
inactive: inhibition [2] 35% | inhibition [3] 0% | outcome [5] | outcome [6] | outcome [7] | outcome [8]
active: growth inhibition [1] 94% | growth inhibition [4] 97%

Cc1cc(NN=Cc2ccccc2Cl)c2ccc(F)cc2n1
inactive: inhibition [2] 6% | inhibition [3] -4% | outcome [5] | outcome [6] | outcome [7] | outcome [8]
active: growth inhibition [1] 100% | growth inhibition [4] 101%

O=C(/C=C/c1ccc(Cl)cc1)NCCCCCN1CCCC(C(=O)Nc2ccc(F)c(Cl)c2)C1 (stereo not drawn)
inactive: growth inhibition [1] 6% | inhibition [2] 27% | inhibition [3] 7% | outcome [5] | outcome [6] | outcome [7] | outcome [8]
active: growth inhibition [4] 94%

CCC(C)NS(=O)(=O)c1ccc2nc(Nc3ccc(C)c(Cl)c3)n([C@H](C)C(C)(C)C)c2c1 (stereo partly drawn)
active: growth inhibition [1] 100% | growth inhibition [4] 98%
inactive: inhibition [2] 8% | inhibition [3] -5% | outcome [5] | outcome [6] | outcome [7] | outcome [8]

CC1CCC(NCc2ccc3c(CNC4CCC(C)CC4)c(O)ccc3c2O)CC1 (stereo not drawn)
inactive: inhibition [2] 4% | inhibition [3] -2% | outcome [5] | outcome [6] | outcome [7] | outcome [8]
active: growth inhibition [1] 99% | growth inhibition [4] 101%

O=C1O[C@H](c2ccccc2)[C@H](c2ccccc2)N(C(=O)OCc2ccccc2)[C@H]1Cc1ccccc1C1CCCC1
active: inhibition [2] 56% | growth inhibition [4] 97%
inactive: growth inhibition [1] -3% | inhibition [3] 1% | outcome [5] | outcome [6] | outcome [7] | outcome [8]

COC(=O)[C@@H](NC(=O)[C@H](CC(C)C)Nc1ccc(C#N)c2ccccc12)c1ccc(O)cc1
inactive: inhibition [2] 4% | inhibition [3] 0% | outcome [5] | outcome [6] | outcome [7] | outcome [8]
active: growth inhibition [1] 87% | growth inhibition [4] 98%

O=C(Nc1cccc(-c2ccc(-c3nc4ccc(C(F)(F)F)cc4[nH]3)s2)c1)c1cccnc1
inactive: inhibition [3] -3% | outcome [5] | outcome [6] | outcome [7] | outcome [8]
active: growth inhibition [1] 99% | inhibition [2] 74% | growth inhibition [4] 101%

CC(C)C[C@H](NC(=O)c1cc2ccccc2s1)C(=O)N[C@H]1CCN(Cc2ccc(OC[C@@H]3CCCN3C)c(Cl)c2)C1
inactive: inhibition [3] -4% | outcome [5] | outcome [6] | outcome [7] | outcome [8]
active: growth inhibition [1] 81% | inhibition [2] 83% | growth inhibition [4] 101%

N#Cc1ccc(C=CC(=O)NC2CCC(CCN3CCc4ccc(-c5cnccn5)cc4CC3)CC2)cc1 (stereo not drawn)
inactive: inhibition [2] 37% | inhibition [3] -5% | outcome [5] | outcome [6] | outcome [7] | outcome [8]
active: growth inhibition [1] 87% | growth inhibition [4] 100%

COc1ccc(-c2nc3ccc(C)nc3nc2-c2ccc(OC)cc2)cc1
inactive: growth inhibition [1] -2% | inhibition [2] 4% | inhibition [3] 4% | outcome [5] | outcome [6] | outcome [7] | outcome [8]
active: growth inhibition [4] 91%

CCc1nn2c(Nc3ccncc3)cc(C)nc2c1-c1ccccc1
inactive: inhibition [2] 4% | inhibition [3] 0% | outcome [5] | outcome [6] | outcome [7] | outcome [8]
active: growth inhibition [1] 98% | growth inhibition [4] 100%

CCN1CCC(N(Cc2ccc(-c3ccc(C(F)(F)F)cc3)cc2)C(=O)Cn2c(SCc3cccc(F)c3F)cc(=O)c3ccccc32)C1 (stereo not drawn)
active: growth inhibition [1] 91% | growth inhibition [4] 90%
inactive: inhibition [2] 42% | inhibition [3] 5% | outcome [5] | outcome [6] | outcome [7] | outcome [8]

Cc1[nH]c(C)c(-c2ccc(C(=O)c3ccc(Cl)cc3)cc2)c(=O)c1Cl
inactive: inhibition [2] -1% | inhibition [3] 4% | outcome [5] | outcome [6] | outcome [7] | outcome [8]
active: growth inhibition [1] 95% | growth inhibition [4] 98%

CCC(=O)N(c1ccccc1)C1CCN(CCCC(NC(=O)c2cc(C(F)(F)F)cc(C(F)(F)F)c2)c2ccc(Cl)c(Cl)c2)CC1 (stereo not drawn)
inactive: inhibition [2] 24% | inhibition [3] 0% | outcome [5] | outcome [6] | outcome [7] | outcome [8]
active: growth inhibition [1] 57% | growth inhibition [4] 96%

CN1CCC(OC(=O)c2cc3cc(-c4ccccc4)ccc3n2S(=O)(=O)c2ccccc2)CC1
inactive: growth inhibition [1] 10% | inhibition [2] 31% | inhibition [3] -5% | outcome [5] | outcome [6] | outcome [7] | outcome [8]
active: growth inhibition [4] 88%

CC(O)C1CCCCN1C(=O)c1cccc(-c2cccc(-c3nc4ccc(C(F)(F)F)cc4[nH]3)c2)c1 (stereo not drawn)
inactive: inhibition [2] 32% | inhibition [3] -5% | outcome [5] | outcome [6] | outcome [7] | outcome [8]
active: growth inhibition [1] 100% | growth inhibition [4] 100%

CC(C)N1CCN(CCCNc2c3ccccc3nc3ccccc23)CC1
active: growth inhibition [4] 100%
inactive: growth inhibition [1] 1% | inhibition [2] 29% | inhibition [3] 8% | outcome [5] | outcome [6] | outcome [7] | outcome [8]

CO/C(=C\C=C\c1cc2cc(Cl)c(Cl)cc2[nH]1)C(=O)NCCCN1CCN(c2cccc(O)c2)CC1
inactive: inhibition [2] 46% | inhibition [3] -2% | outcome [5] | outcome [6] | outcome [7] | outcome [8]
active: growth inhibition [1] 100% | growth inhibition [4] 91%

CCNc1cc(C(=O)N[C@@H](Cc2ccccc2)[C@H](O)CNCc2ccc3c(c2)OCCO3)cc(N2CCCCS2(=O)=O)c1
inactive: growth inhibition [1] 45% | inhibition [2] -1% | inhibition [3] -1% | outcome [5] | outcome [6] | outcome [7] | outcome [8]
active: growth inhibition [4] 95%

CC(=O)Nc1ccc(C(=O)Nc2ccc(-c3cccc(-c4nc5ccccc5[nH]4)c3)cc2)cn1
active: growth inhibition [1] 84% | growth inhibition [4] 99%
inactive: inhibition [2] 34% | inhibition [3] 2% | outcome [5] | outcome [6] | outcome [7] | outcome [8]

Cc1ccc(C(=O)Nc2cccc(CN3CCCN(Cc4ccc(O)cc4)CC3)c2)cc1
inactive: growth inhibition [1] 5% | inhibition [2] -4% | inhibition [3] -3% | outcome [5] | outcome [6] | outcome [7] | outcome [8]
active: growth inhibition [4] 88%

Cc1ccc(O)c(-c2cc(C(=O)Nc3ccc(S(=O)(=O)N4CCCC(C)C4)cc3)[nH]n2)c1 (stereo not drawn)
inactive: inhibition [2] 27% | inhibition [3] -2% | outcome [5] | outcome [6] | outcome [7] | outcome [8]
active: growth inhibition [1] 97% | growth inhibition [4] 96%

Cc1cccc2[nH]c(-c3ccc(-c4ccc(CN5CCC(N)C5)cc4)s3)nc12 (stereo not drawn)
inactive: inhibition [2] 21% | inhibition [3] -11% | outcome [5] | outcome [6] | outcome [7] | outcome [8]
active: growth inhibition [1] 98% | growth inhibition [4] 100%
